# The supplement of paper PMC12645437, “Orthogonal IMiD-Degron Pairs Induce Selective Protein Degradation in Cells” (ACS Chemical Biology, 2025)
# Over roughly 8,300 sequences, “log2 fold change of degron read counts, EGFP-low vs EGFP+ sorted cells (limma voom), compound-induced degradation” has its median near -1.1; the highest 2% begin near 3.2. This excerpt belongs to a sample that is enriched for the highest values.
# T1: CRBN, Q96SW2
# T1 chain: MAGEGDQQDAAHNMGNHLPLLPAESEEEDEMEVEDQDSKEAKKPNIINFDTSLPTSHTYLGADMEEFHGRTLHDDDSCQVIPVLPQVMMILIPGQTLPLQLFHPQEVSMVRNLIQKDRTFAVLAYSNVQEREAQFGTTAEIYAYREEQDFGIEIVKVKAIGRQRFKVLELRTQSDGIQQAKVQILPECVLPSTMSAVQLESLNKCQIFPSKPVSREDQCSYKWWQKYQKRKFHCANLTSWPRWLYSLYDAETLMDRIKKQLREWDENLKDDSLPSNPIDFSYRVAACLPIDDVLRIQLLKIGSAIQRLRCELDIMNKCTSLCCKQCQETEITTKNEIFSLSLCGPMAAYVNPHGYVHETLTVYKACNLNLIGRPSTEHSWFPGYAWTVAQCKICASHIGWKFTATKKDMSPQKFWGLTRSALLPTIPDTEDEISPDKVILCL
# Target: T1, CRBN, Q96SW2
# Assay: log2 fold change of degron read counts, EGFP-low vs EGFP+ sorted cells (limma voom), compound-induced degradation; higher = more compound-induced degradation of the degron-EGFP fusion; degrons are variants of IKZF1/3 zinc finger 2; compound dose not given here
# Details: Jurkat, 18 h
# [1] = compound: compound 19 (5-tert-butyl-thalidomide)
# [2] = compound: compound 22 (5-morpholino-thalidomide)
# [3] = compound: compound 33 (diphenyl IMiD analogue)
# 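Also: pooled lentiviral library of zinc finger degron-EGFP fusions in mCherry-positive Jurkat cells, FACS-sorted after compound exposure, with degron abundance counted by next-generation sequencing.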
Sequence,log2 fold change of degron read counts [1],log2 fold change of degron read counts [2],log2 fold change of degron read counts [3],log2 fold change of degron read counts (compound: thalidomide)
"FLCPICGREFTQKGNLLRHIKL [46F_47L_49P_50I_52G_53R_54E_55F_67L_, Q9UKT9]",-2.12,-2.2,-0.686,0.04
"FNCNICGAIFTQKGNLLRHIKL [46F_47N_49N_50I_52G_53A_54I_55F_67L_, Q9UKT9]",-1.14,-1.24,-0.567,-1.09
"FQCDQCGAWFTQKGNLLRHIKL [46F_47Q_49D_50Q_52G_53A_54W_55F_67L_, Q9UKT9]",-2.29,-2.57,-1.93,-1.39
"FFCNVCGAAFTQKGNLLRHIKL [46F_47F_49N_50V_52G_53A_54A_55F_67L_, Q9UKT9]",1.2,1.43,0.704,-0.812
"FTCPICGAYFTQKGNLLRHIKL [46F_47T_49P_50I_52G_53A_54Y_55F_67L_, Q9UKT9]",1,2.25,2.83,3.31
"FSCPICGAYFTQKGNLLRHIKL [46F_47S_49P_50I_52G_53A_54Y_55F_67L_, Q9UKT9]",2.23,1.26,2.17,1.38
"FQCPICGAYFTQKGNLLRHIKL [46F_47Q_49P_50I_52G_53A_54Y_55F_67L_, Q9UKT9]",-1.06,0.884,1.61,3.36
"FICPICGAYFTQKGNLLRHIKL [46F_47I_49P_50I_52G_53A_54Y_55F_67L_, Q9UKT9]",-0.481,2.03,1.75,1.86
"FNCPICGAYFTQKGNLLRHIKL [46F_47N_49P_50I_52G_53A_54Y_55F_67L_, Q9UKT9]",2.2,1.13,0.721,0.825
"FCCPICGAYFTQKGNLLRHIKL [46F_47C_49P_50I_52G_53A_54Y_55F_67L_, Q9UKT9]",1.38,1.19,1.52,1.42
"FWCPICGAYFTQKGNLLRHIKL [46F_47W_49P_50I_52G_53A_54Y_55F_67L_, Q9UKT9]",2.72,2.69,2.4,0.973
"FYCPICGAYFTQKGNLLRHIKL [46F_47Y_49P_50I_52G_53A_54Y_55F_67L_, Q9UKT9]",3.26,3.12,2.39,1.01
"FVCPICGAYFTQKGNLLRHIKL [46F_47V_49P_50I_52G_53A_54Y_55F_67L_, Q9UKT9]",0.319,1.86,1.7,2.59
"LECPICGFPCTQKGNLLRHIKL [46L_47E_49P_50I_52G_53F_54P_55C_67L_, Q9UKT9]",-1.29,-1.77,-0.153,1.04
"FGCNQCGHHFTQKGNLLRHIKL [46F_47G_49N_50Q_52G_53H_54H_55F_67L_, Q9UKT9]",-2.24,-2.34,-1.76,-1.83
"FGCEICGHTFTQKGNLLRHIKL [46F_47G_49E_50I_52G_53H_54T_55F_67L_, Q9UKT9]",-3.25,-2.98,-3.48,-3.14
"FMCEICGHIFTQKGNLLRHIKL [46F_47M_49E_50I_52G_53H_54I_55F_67L_, Q9UKT9]",-2.42,-2.92,-1.97,-2.73
"LQCNQCGFNCTQKGNLLRHIKL [46L_47Q_49N_50Q_52G_53F_54N_55C_67L_, Q9UKT9]",-2.28,-2.12,-2.51,-1.67

Sequence,log2 fold change of degron read counts [1],log2 fold change of degron read counts [2],log2 fold change of degron read counts [3],log2 fold change of degron read counts (compound: thalidomide)
"FHCPICGHHFTQKGNLLRHIKL [46F_47H_49P_50I_52G_53H_54H_55F_67L_, Q9UKT9]",-1.89,-2.04,-1.22,-1.88
"FDCNVCGAQFTQKGNLLRHIKL [46F_47D_49N_50V_52G_53A_54Q_55F_67L_, Q9UKT9]",-1.58,-1.29,-0.82,-0.778
"FVCEQCGAGFTQKGNLLRHIKL [46F_47V_49E_50Q_52G_53A_54G_55F_67L_, Q9UKT9]",-1.4,-0.248,0.586,1.2
"FKCPICGHRFTQKGNLLRHIKL [46F_47K_49P_50I_52G_53H_54R_55F_67L_, Q9UKT9]",-2.63,-2.88,-3.36,-2.52
"FQCDICGAFFTQKGNLLRHIKL [46F_47Q_49D_50I_52G_53A_54F_55F_67L_, Q9UKT9]",-2.31,-1.64,0.643,0.872
"FECNQCGRDFTQKGNLLRHIKL [46F_47E_49N_50Q_52G_53R_54D_55F_67L_, Q9UKT9]",-3.19,-3.55,-3.13,-3.35
"LLCPICGFCCTQKGNLLRHIKL [46L_47L_49P_50I_52G_53F_54C_55C_67L_, Q9UKT9]",0.766,0.49,1.44,1.92
"LCCPICGFCCTQKGNLLRHIKL [46L_47C_49P_50I_52G_53F_54C_55C_67L_, Q9UKT9]",1.74,2.1,2.79,2.63
"LMCPICGFCCTQKGNLLRHIKL [46L_47M_49P_50I_52G_53F_54C_55C_67L_, Q9UKT9]",0.471,1.34,2.61,2.08
"LYCPICGFCCTQKGNLLRHIKL [46L_47Y_49P_50I_52G_53F_54C_55C_67L_, Q9UKT9]",3.56,3.56,2.91,1.99
"LWCPICGFCCTQKGNLLRHIKL [46L_47W_49P_50I_52G_53F_54C_55C_67L_, Q9UKT9]",3.2,3.49,2.92,2.17
"LICPICGFCCTQKGNLLRHIKL [46L_47I_49P_50I_52G_53F_54C_55C_67L_, Q9UKT9]",0.314,1.98,1.85,2.51
"LQCPICGFCCTQKGNLLRHIKL [46L_47Q_49P_50I_52G_53F_54C_55C_67L_, Q9UKT9]",1.14,2.25,2.13,3.61
"LHCPICGFCCTQKGNLLRHIKL [46L_47H_49P_50I_52G_53F_54C_55C_67L_, Q9UKT9]",2.7,2.71,2.46,1.82
"LNCPICGFCCTQKGNLLRHIKL [46L_47N_49P_50I_52G_53F_54C_55C_67L_, Q9UKT9]",1.6,0.635,0.926,1.15
"LDCPICGFCCTQKGNLLRHIKL [46L_47D_49P_50I_52G_53F_54C_55C_67L_, Q9UKT9]",0.0932,-0.387,0.637,1.33
"LVCPICGFCCTQKGNLLRHIKL [46L_47V_49P_50I_52G_53F_54C_55C_67L_, Q9UKT9]",1.02,2.52,2.24,2.97
"LFCPICGFCCTQKGNLLRHIKL [46L_47F_49P_50I_52G_53F_54C_55C_67L_, Q9UKT9]",3.44,3.46,2.76,2.26
